# Measurements as given in PubChem BioAssay.
# Activity calls are given as the source filed them. How the calls were made is not given here.
# Biological target: Pantothenate synthetase (Mycobacterium tuberculosis (strain ATCC 25618 / H37Rv)) (UniProt P9WIL5)
# Test: Recombinant Mtb pantothenate synthetase (PanC) inhibitors, coupled enzyme, confirmatory (AID 375);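 further: 0% = full reaction with vehicle and 100% = no enzyme background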
# Details: coupled enzyme assay; at 10 µM, active compounds read high
# Sequence of Pantothenate synthetase (Mycobacterium tuberculosis (strain ATCC 25618 / H37Rv)) (P9WIL5 whole entry, looked up): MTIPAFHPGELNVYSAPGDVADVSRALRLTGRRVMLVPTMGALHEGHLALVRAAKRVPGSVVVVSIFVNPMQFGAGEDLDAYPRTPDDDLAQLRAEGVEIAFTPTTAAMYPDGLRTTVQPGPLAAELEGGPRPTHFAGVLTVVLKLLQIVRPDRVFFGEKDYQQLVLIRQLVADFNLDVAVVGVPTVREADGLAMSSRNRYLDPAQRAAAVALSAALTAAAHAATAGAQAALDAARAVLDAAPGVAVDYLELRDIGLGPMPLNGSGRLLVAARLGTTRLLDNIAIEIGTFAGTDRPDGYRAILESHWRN
row,SMILES,inhibition
1,O=C(C1CCC(CNS(=O)(=O)c2cccc3cccnc23)CC1)N1CCCC1 (centres undefined),0% (inactive)
2,C#CCN1C(=O)C(O)(CC(=O)c2cccc(OC)c2)c2ccccc21 (centres undefined),0% (inactive)
3,COc1ccccc1NC(=O)N(Cc1ccco1)Cc1cc2cccc(C)c2[nH]c1=O,2% (inactive)
4,COC(=O)c1sc(N)c(C(=O)OC)c1CSc1nc2sc3c(c2c(=O)n1C)CCC3,0% (inactive)
5,COc1ccc(C2C(C(C)=O)=C(O)C(=O)N2C)c(OC)c1 (centres undefined),0% (inactive)
6,Cc1cc(C)n(-c2nc3c(c(=O)[nH]c(=O)n3C)n2Cc2ccc(F)cc2)n1,0% (inactive)
7,CC1(C)OC(=O)C(=CNc2ccccc2F)C(=O)O1,0% (inactive)
8,COc1ccc(S(=O)(=O)Cc2ccc(C(=O)N3CCN(Cc4ccccc4)CC3)o2)cc1,0% (inactive)
9,COCCCNC(=O)CCc1nc2cccnc2n1Cc1ccc(OC)cc1,0% (inactive)
10,CC1CN(C(=O)c2cc3cc(Cl)cc(Cl)c3oc2=O)CC(C)O1 (centres undefined),0% (inactive)
11,CC(C)[C@H](NC(=O)NC1CCCC1)C(=O)O,0% (inactive)
12,CCOc1ccccc1-n1c(SCC(=O)NC2CCCC2)nnc1-c1ccoc1C,1% (inactive)
13,Cc1ccc2nc(/C(C#N)=N/O)[nH]c2c1,10% (inactive)
14,Cc1cc(=O)n2nc(N3CCCC(C(=O)N4CCN(C)CC4)C3)sc2n1 (centres undefined),1% (inactive)
15,CC(=O)NCCc1nc2ccccc2[nH]1,0% (inactive)
16,COc1ccccc1S(=O)(=O)n1cc(Cc2ccccc2)c(N)n1,0% (inactive)
17,Cn1c(=O)c2c(nc(SCC(=O)NCc3ccco3)n2C)n(C)c1=O,0% (inactive)
18,COc1cccc(C(=O)Nc2ccc(NC(=O)C(C)(C)C)cn2)c1,0% (inactive)
19,COc1ccc(Br)cc1C(=O)Nc1nnn(C)n1,0% (inactive)
20,COc1ccc(C(=O)Nc2nc(C)c(C(=O)N(C)C)s2)cc1OC,0% (inactive)

row,SMILES,inhibition
1,COc1ccc(C(=O)Cn2nnc(-c3cccs3)n2)cc1,0% (inactive)
2,Nc1cc(N)cc(-c2nc3ccccc3o2)c1,4% (inactive)
3,CCCCCC1CC(CC#CCN2CCOCC2)C(=O)O1 (centres undefined),7% (inactive)
4,Cn1c(-c2ccccc2)cc(=O)c2ccccc21,0% (inactive)
5,CCOC(=O)C1CCCN(Cc2nc(N)nc(Nc3ccc(C)cc3)n2)C1 (centres undefined),0% (inactive)
6,COc1cccc(NC(=O)c2ccco2)c1,0% (inactive)
7,N#CC1=C(N)OC2=C(CCC/C2=C/c2ccoc2)C1c1ccoc1 (centres undefined),2% (inactive)
8,Cc1cc(C(=O)CSCCCn2c(=O)[nH]c3ccccc32)c(C)n1C,2% (inactive)
9,CCOc1ccccc1C1CC(c2ccc(Br)cc2)Nc2nc(N)nn21 (centres undefined),10% (inactive)
10,O=C(Nc1ccccc1N1CCN(C(=O)c2ccc(Cl)cc2)CC1)c1cc2ccccc2o1,3% (inactive)
11,Cc1nc(SCC(=O)CC(=O)OC(C)C)c(C#N)c(C)c1C,0% (inactive)
12,O=C(CCCCCn1c(SCc2ccncc2)nc2ccccc2c1=O)NCc1ccco1,0% (inactive)
13,Cc1cc(NC(=O)COc2cccc3cccnc23)no1,6% (inactive)
14,CCN1CCN(Cc2nc3c(c(=O)n(C)c(=O)n3C)n2CC(=O)c2ccccc2)CC1,2% (inactive)
15,COCCCNC(=O)CCc1nc(-c2ccccc2Cl)no1,0% (inactive)
16,COCCN1C(=O)C(=O)/C(=C(/O)c2cccc(OC)c2)C1c1ccncc1 (centres undefined),1% (inactive)
17,CCOc1ccc(NC(=O)COC(=O)Cn2cnnn2)cc1OCC,0% (inactive)
18,COc1ccc(-n2ncc3c(NCCCN4CCOCC4)ncnc32)cc1,6% (inactive)
19,CC(CN1CCCCC1)OC(=O)c1ccc2c(c1)OCO2 (centres undefined),0% (inactive)
